Common to all, as to conditions: mRNA level, 48 h; actives raise or lower the signal
Read-out in test [1]: Paternally Expressed 10 (PEG10), PEG10 (gene 23089)
Description: LTEA_HepaRG_PEG10: Life Technologies and Expression Analysis (LTEA) Assay for Paternally Expressed 10 (PEG10) using HepaRG (AID 2283520). In outline:
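Differentiated HepaRG cells exposed 48 h in serum-free induction medium to eight half-log concentrations topping at 100 uM, 0.5% DMSO, in duplicate. PEG10 mRNA quantified by TaqMan qRT-PCR, normalized to ACTB, GAPDH and POLR2A; bidirectional fit versus DMSO.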

Read-out in test [2]: Protein phosphatase 2A (PPP2R4), PTPA (gene 5524)
Description: LTEA_HepaRG_PPP2R4: Life Technologies and Expression Analysis (LTEA) Assay for Protein phosphatase 2A (PPP2R4) using HepaRG (AID 2283522). The gist of the method: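 Differentiated human HepaRG cells in serum-free induction medium were exposed 48 h to 8 concentrations (top 100 µM, half-log steps, duplicate) in 0.5% DMSO. PPP2R4 mRNA was measured by TaqMan qRT-PCR, normalised to ACTB, GAPDH and POLR2A, and fitted bidirectionally versus DMSO.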

Read-out in test [3]: Phosphatase and tensin (PTEN), PTEN (gene 5728)
Description: LTEA_HepaRG_PTEN: Life Technologies and Expression Analysis (LTEA) Assay for Phosphatase and tensin (PTEN) using HepaRG (AID 2283523). The gist of the method:
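HepaRG cells, 48 h after plating, exposed in duplicate for 48 h in serum-free induction medium to 8 half-log concentrations up to 100 uM (0.5% DMSO). PTEN mRNA by qRT-PCR, normalized to ACTB, GAPDH, POLR2A; bidirectional fit versus DMSO.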

Read-out in test [4]: solute carrier (SLC22A1), SLC22A1 (gene 6580)
Kind of test: LTEA_HepaRG_SLC22A1: Life Technologies and Expression Analysis (LTEA) Assay for solute carrier (SLC22A1) using HepaRG (AID 2283524). The gist of the method: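 Differentiated human HepaRG cells in serum-free induction medium, exposed 48 h in duplicate to 8-point half-log series from 100 µM top in 0.5% DMSO. SLC22A1 mRNA by TaqMan qRT-PCR normalized to ACTB, GAPDH, POLR2A; bidirectional fit versus DMSO.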

Read-out in test [5]: Pyruvate Dehydrogenase Kinase 4 (PDK4), PDK4 (gene 5166)
Kind of test: LTEA_HepaRG_PDK4: Life Technologies and Expression Analysis (LTEA) Assay for Pyruvate Dehydrogenase Kinase 4 (PDK4) using HepaRG (AID 2283525). The gist of the method:
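HepaRG cells plated 48 h, then switched to serum-free induction medium and exposed in duplicate for 48 h to 8 half-log concentrations from 100 uM in 0.5% DMSO. PDK4 mRNA measured by qRT-PCR, normalized to ACTB, GAPDH and POLR2A; bidirectional fit versus DMSO.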

Read-out in test [6]: NAD(P)H dehydrogenase [quinone] 1 (NQO1), NQO1 (gene 1728)
Kind of test: LTEA_HepaRG_NQO1: Life Technologies and Expression Analysis (LTEA) Assay for NAD(P)H dehydrogenase [quinone] 1 (NQO1) using HepaRG (AID 2283526). The gist of the method:
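Differentiated human HepaRG cells in serum-free induction medium, dosed in duplicate for 48 h at 8 half-log concentrations up to 100 uM in 0.5% DMSO. NQO1 mRNA by qRT-PCR normalized to ACTB, GAPDH, POLR2A; bidirectional fit versus DMSO baseline.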

Read-out in test [7]: Nuclear factor erythroid 2-related factor 2 (Homo sapiens) (UniProt Q16236)
Description: LTEA_HepaRG_NFE2L2: Life Technologies and Expression Analysis (LTEA) Assay for Nuclear factor erythroid 2-related factor 2 (NFE2L2) Transcription Factor using HepaRG (AID 2283527).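 On outcome: TaqMan qRT-PCR transcript level normalised to ACTB GAPDH and POLR2A housekeeping genes.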 In outline: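 Differentiated human HepaRG cells, serum-free induction medium, exposed 48 h in duplicate to eight half-log concentrations up to 100 uM in 0.5% DMSO. NFE2L2 mRNA by Fluidigm TaqMan qRT-PCR, normalised to ACTB, GAPDH, POLR2A; bidirectional change versus DMSO.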

Read-out in test [8]: Signal transducer and activator of transcription 3 (Homo sapiens) (UniProt P40763)
Description: LTEA_HepaRG_STAT3: Life Technologies and Expression Analysis (LTEA) Assay for Signal transducer and activator of transcription (STAT3) using HepaRG (AID 2283529). The gist of the method:
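Differentiated HepaRG cells, serum-free induction medium, dosed 48 h in duplicate, 8 half-log concentrations from 100 uM in 0.5% DMSO. STAT3 mRNA by qRT-PCR, normalised to ACTB, GAPDH, POLR2A; bidirectional fit versus DMSO.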

Read-out in test [9]: solute carrier (SLCO1B1), SLCO1B1 (gene 10599)
Description: LTEA_HepaRG_SLCO1B1: Life Technologies and Expression Analysis (LTEA) Assay for solute carrier (SLCO1B1) using HepaRG (AID 2283530). In outline: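 SLCO1B1 transcript read by qRT-PCR (Fluidigm arrays), normalized to three housekeeping genes, after 48 h chemical exposure of HepaRG cells; bidirectional concentration-response fitting versus 0.5% DMSO baseline. Eight-point half-log series, maximum 100 uM.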

Read-out in test [10]: sulfotransferase 2A1 (SULT2A1), SULT2A1 (gene 6822)
Kind of test: LTEA_HepaRG_SULT2A1: Life Technologies and Expression Analysis (LTEA) Assay for sulfotransferase 2A1 (SULT2A1) using HepaRG (AID 2283531). The gist of the method: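 HepaRG, 48 h chemical exposure, 8-pt half-log curve from 100 uM in 0.5% DMSO, duplicates. Readout: TaqMan qRT-PCR of SULT2A1 mRNA, housekeeping-normalized. Bidirectional fit vs DMSO baseline.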

Read-out in test [11]: Transforming Growth Factor (TGFA), TGFA (gene 7039)
Description: LTEA_HepaRG_TGFA: Life Technologies and Expression Analysis (LTEA) Assay for Transforming Growth Factor (TGFA) using HepaRG (AID 2283532). In outline: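 Differentiated HepaRG cells exposed 48 hours in serum-free induction medium, 0.5% DMSO vehicle, 8-point half-log series from 100 uM, in duplicate. TGFA mRNA by TaqMan qRT-PCR, normalised to ACTB, GAPDH, POLR2A; bidirectional fit versus DMSO.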

Read-out in test [12]: Transforming Growth Factor (TGFB1), TGFB1 (gene 7040)
Kind of test: LTEA_HepaRG_TGFB1: Life Technologies and Expression Analysis (LTEA) Assay for Transforming Growth Factor (TGFB1) Transporter using HepaRG (AID 2283533). In outline:
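qRT-PCR readout of TGFB1 transcript in HepaRG lysates, normalized to three housekeeping genes; gain or loss of signal fitted relative to 0.5% DMSO vehicle. Exposure: 48 h, 8-point curve from 100 uM, duplicate wells.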

Read-out in the next test: TIMP1, TIMP1 (gene 7076)
Description: LTEA_HepaRG_TIMP1: Life Technologies and Expression Analysis (LTEA) Assay for TIMP1 using HepaRG (AID 2283534).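 On outcome: TaqMan qRT-PCR signal normalized to ACTB GAPDH and POLR2A housekeeping genes.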 The gist of the method:
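HepaRG, 48 h exposure, 8-pt half-log series from 100 uM in 0.5% DMSO, duplicates; TIMP1 transcript by Fluidigm qRT-PCR, housekeeping-normalized; bidirectional curve fit vs DMSO baseline.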

Read-out in test [13]: Tumor necrosis factor receptor 1 (TNFRSF1A), TNFRSF1A (gene 7132)
Kind of test: LTEA_HepaRG_TNFRSF1A: Life Technologies and Expression Analysis (LTEA) Assay for Tumor necrosis factor receptor 1 (TNFRSF1A) using HepaRG (AID 2283535). The gist of the method:
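HepaRG, 48 h plating then 48 h chemical exposure, serum-free induction media; 8-pt CRC from 100 uM, half-log, 0.5% DMSO vehicle, duplicates. Readout: TaqMan qRT-PCR (Fluidigm), housekeeping-gene normalized; bidirectional fit vs DMSO.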

Read-out in test [14]: Thyroid Hormone Responsive (THRSP), THRSP (gene 7069)
Description: LTEA_HepaRG_THRSP: Life Technologies and Expression Analysis (LTEA) Assay for Thyroid Hormone Responsive (THRSP) using HepaRG (AID 2283536). The gist of the method:
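Differentiated HepaRG cells treated 48 h in serum-free induction medium with 8 half-log concentrations up to 100 uM (0.5% DMSO), duplicates. THRSP mRNA by TaqMan qRT-PCR normalised to ACTB, GAPDH, POLR2A; bidirectional fit versus DMSO.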

Read-out in test [15]: Cellular tumor antigen p53 (Homo sapiens) (UniProt P04637)
Kind of test: LTEA_HepaRG_TP53: Life Technologies and Expression Analysis (LTEA) Assay for Tumor Protein P53 (TP53) using HepaRG (AID 2283537). The gist of the method:
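Gain or loss of TP53 mRNA signal is scored relative to 0.5% DMSO after 48 h chemical treatment of HepaRG liver cells, tested in duplicate at eight half-log concentrations up to 100 uM.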

Read-out in test [16]: succinate dehydrogenase complex iron sulfur subunit B (SDHB), SDHB (gene 6390)
Kind of test: LTEA_HepaRG_SDHB: Life Technologies and Expression Analysis (LTEA) Assay for succinate dehydrogenase complex iron sulfur subunit B (SDHB) using HepaRG (AID 2283528). In outline: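 A human HepaRG culture in serum-free induction medium received test chemicals for 48 h over an eight-point range capped at 100 uM. SDHB expression change was quantified by qRT-PCR.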

Read-out in test [17]: Nuclear factor NF-kappa-B p105 subunit (Homo sapiens) (UniProt P19838)
Kind of test: LTEA_HepaRG_NFKB1: Life Technologies and Expression Analysis (LTEA) Assay for Nuclear Factor Kappa B Subunit 1 (NFKB1) using HepaRG (AID 2283521).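 Further: TaqMan qRT-PCR transcript normalised to ACTB GAPDH and POLR2A housekeeping genes.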 In outline:
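Human HepaRG cells receive eight half-log concentrations, highest 100 uM, for 48 h. NFKB1 expression is then quantified by qRT-PCR and analysed for up- or down-regulation relative to 0.5% DMSO vehicle.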

Read-out in test [18]: UDP glucuronosyltransferase (UGT1A1), UGT1A1 (gene 54658)
Description: LTEA_HepaRG_UGT1A1: Life Technologies and Expression Analysis (LTEA) Assay for UDP glucuronosyltransferase (UGT1A1) using HepaRG (AID 2283538). The gist of the method: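 HepaRG cells, 0.5% DMSO vehicle, 48 h exposure in serum-free induction medium to 8-point half-log series topping at 100 uM, in duplicate. UGT1A1 mRNA by Fluidigm qRT-PCR, normalized to ACTB/GAPDH/POLR2A; bidirectional fit versus DMSO.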

Calls of active or inactive are those of the source. How the source made its calls: active means hit-call score of the fitted dose curve at least 0.9, where 1 is the maximum; inactive means score below 0.9.

Sequence of Nuclear factor NF-kappa-B p105 subunit (Homo sapiens) (P19838 whole entry, looked up): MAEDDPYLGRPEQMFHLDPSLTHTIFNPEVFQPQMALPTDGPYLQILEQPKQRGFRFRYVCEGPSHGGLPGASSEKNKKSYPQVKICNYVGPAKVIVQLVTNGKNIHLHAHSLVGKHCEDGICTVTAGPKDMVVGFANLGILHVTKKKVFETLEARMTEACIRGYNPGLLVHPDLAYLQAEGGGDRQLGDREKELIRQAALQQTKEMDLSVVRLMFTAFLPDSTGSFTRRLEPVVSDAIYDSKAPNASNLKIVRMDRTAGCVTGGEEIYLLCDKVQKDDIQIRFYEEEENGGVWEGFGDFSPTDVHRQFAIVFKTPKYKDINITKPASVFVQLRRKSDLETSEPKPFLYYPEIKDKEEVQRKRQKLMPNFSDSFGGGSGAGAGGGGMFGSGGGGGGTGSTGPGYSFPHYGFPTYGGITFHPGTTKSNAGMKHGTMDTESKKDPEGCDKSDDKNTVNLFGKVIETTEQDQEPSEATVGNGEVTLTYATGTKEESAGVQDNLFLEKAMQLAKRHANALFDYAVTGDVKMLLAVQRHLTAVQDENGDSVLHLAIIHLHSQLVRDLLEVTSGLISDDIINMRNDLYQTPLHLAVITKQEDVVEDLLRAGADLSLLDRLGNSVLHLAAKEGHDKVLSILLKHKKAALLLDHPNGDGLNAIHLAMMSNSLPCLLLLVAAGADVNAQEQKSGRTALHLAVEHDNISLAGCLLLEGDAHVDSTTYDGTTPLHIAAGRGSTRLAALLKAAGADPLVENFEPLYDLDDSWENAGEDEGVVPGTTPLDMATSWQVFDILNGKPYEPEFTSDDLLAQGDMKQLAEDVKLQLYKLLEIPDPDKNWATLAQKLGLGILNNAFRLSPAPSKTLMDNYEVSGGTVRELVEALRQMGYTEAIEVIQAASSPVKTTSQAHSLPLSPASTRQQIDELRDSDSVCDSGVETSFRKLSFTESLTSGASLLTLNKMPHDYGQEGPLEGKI
Sequence of Nuclear factor erythroid 2-related factor 2 (Homo sapiens) (Q16236 whole entry, looked up): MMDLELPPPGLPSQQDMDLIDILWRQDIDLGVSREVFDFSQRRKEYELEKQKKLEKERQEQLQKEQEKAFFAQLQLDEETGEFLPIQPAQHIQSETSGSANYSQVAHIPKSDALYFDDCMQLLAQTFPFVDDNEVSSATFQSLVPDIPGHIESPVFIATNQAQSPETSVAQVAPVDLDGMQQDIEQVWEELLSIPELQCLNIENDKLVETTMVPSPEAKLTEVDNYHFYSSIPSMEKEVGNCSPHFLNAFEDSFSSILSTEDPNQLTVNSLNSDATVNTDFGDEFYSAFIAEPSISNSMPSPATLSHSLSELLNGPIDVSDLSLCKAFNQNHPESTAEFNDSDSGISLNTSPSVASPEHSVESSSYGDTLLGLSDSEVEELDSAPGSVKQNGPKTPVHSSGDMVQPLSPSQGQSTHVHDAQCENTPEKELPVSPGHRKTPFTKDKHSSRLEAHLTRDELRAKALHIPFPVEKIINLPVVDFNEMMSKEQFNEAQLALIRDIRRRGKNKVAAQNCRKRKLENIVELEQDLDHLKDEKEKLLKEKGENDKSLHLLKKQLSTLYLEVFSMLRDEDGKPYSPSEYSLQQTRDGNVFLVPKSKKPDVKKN
Sequence of Signal transducer and activator of transcription 3 (Homo sapiens) (P40763 whole entry, looked up): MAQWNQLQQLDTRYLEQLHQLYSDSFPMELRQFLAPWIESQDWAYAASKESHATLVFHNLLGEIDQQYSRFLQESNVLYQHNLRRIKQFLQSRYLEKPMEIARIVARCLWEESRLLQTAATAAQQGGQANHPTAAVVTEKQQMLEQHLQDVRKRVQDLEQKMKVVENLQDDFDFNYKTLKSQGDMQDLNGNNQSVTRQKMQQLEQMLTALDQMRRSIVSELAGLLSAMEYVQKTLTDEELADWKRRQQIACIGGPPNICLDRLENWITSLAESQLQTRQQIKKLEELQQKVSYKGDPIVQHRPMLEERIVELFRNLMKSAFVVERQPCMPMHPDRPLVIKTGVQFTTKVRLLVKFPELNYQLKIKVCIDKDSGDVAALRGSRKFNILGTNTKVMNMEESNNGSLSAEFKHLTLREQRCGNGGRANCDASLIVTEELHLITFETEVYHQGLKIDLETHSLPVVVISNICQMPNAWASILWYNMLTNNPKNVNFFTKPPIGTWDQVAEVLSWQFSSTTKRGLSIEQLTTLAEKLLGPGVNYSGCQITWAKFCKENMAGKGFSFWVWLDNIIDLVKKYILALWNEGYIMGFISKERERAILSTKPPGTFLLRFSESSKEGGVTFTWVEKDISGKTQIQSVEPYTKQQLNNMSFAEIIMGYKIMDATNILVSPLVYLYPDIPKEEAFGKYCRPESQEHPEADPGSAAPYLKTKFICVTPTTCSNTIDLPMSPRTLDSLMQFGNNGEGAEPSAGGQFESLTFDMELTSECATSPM
Sequence of Cellular tumor antigen p53 (Homo sapiens) (P04637 whole entry, looked up): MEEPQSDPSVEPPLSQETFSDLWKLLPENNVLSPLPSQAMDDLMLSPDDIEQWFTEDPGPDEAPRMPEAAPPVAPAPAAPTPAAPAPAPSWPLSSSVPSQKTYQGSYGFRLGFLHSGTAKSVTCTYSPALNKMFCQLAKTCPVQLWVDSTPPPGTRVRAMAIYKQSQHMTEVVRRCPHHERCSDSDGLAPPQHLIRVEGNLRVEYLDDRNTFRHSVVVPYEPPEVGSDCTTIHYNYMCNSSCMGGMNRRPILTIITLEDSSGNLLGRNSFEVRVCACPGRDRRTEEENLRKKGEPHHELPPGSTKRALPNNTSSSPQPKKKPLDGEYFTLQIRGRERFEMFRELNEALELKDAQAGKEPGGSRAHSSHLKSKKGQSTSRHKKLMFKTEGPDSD

Consider `CCOC(=O)CCC(=O)OCC`, for which the compound was classed as inactive in test [1], in test [2], in [4], in test [5], in test [6] and in test [7]. In addition, the outcome is “inactive” in [8]; “inactive” in [9]; “inactive” in test [10]; “inactive” in test [11]; “inactive” in test [12]; “inactive” with TIMP1, TIMP1 (gene 7076). Besides, the call in [13], in [14] and in [15] was inactive. In addition, the AC50 in [3] is 81.2 µM (active).
Turning to `CCCCCCCCCCCCCO`, the result in test [1], in [2], in test [3], in test [4], in test [5] and in [6] was inactive. In addition, the compound was called inactive in [7], in [16], in test [9], in test [10], in [11] and in test [12]. Also, the outcome is “inactive” with TIMP1, TIMP1 (gene 7076); “inactive” in test [13]; “inactive” in [14]; “inactive” in test [15].
For the compound `Clc1cc(Cl)c(Cl)cc1Cl`, the outcome in [1], in test [17], in test [3], in test [4], in [5] and in test [6] was inactive. In addition, the compound was called inactive in test [7], in [8], in test [9], in test [10], in test [11] and in [12]. For the same compound, the outcome in the test with TIMP1, TIMP1 (gene 7076) was “inactive”; in test [13], “inactive”; in [14], “inactive”; in test [15], “inactive”.
`O=C(O)CCCCC(=O)O`: the compound was classed as inactive in test [1], in test [17], in test [3], in test [4], in [5] and in test [6]. Besides, the call in test [7], in [8], in test [9], in test [10], in [11] and in test [12] was inactive. The outcome with TIMP1, TIMP1 (gene 7076) is “inactive”; in [13], “inactive”; in test [14], “inactive”; in test [15], “inactive”; in test [18] it was “inactive”.
Regarding `Oc1ccc2ccccc2c1N=Nc1ccccc1`, the AC50 in test [1] was 19 µM (active); in test [4] it was 10.5 µM (active); in test [5], 4.28 µM (active); in [7], 1.5 µM (active); in [9], 11.4 µM (active); in [10] it was 4.89 µM (active). Besides, the AC50 with TIMP1, TIMP1 (gene 7076) is 10.1 µM (active); in [14] it was 2.19 µM (active); in test [18], 0.811 µM (active). Further, the compound was classed as inactive in test [17], in [3], in test [6], in test [11], in test [12] and in test [13]. For the same compound, the call in test [15] was inactive.
As to `COc1cc(S(=O)(=O)O)c(C)cc1N=Nc1c(O)ccc2cc(S(=O)(=O)O)ccc12`, the compound was classed as inactive in [1], in test [3], in [4], in [5], in [6] and in test [7]. Further, the outcome in test [16] is “inactive”; in [9], “inactive”; in [10] it was “inactive”; in test [11] it was “inactive”; in test [12], “inactive”; with TIMP1, TIMP1 (gene 7076), “inactive”. Moreover, the outcome in [13], in test [15] and in [18] was inactive.
